Drawing on PubChem BioAssay (Tox21), this text covers Potency and outcome for eight molecules.

Several values for one entry are separate records, joined by “and”; a condition that tells them apart may be missing. Equal values may be shown once. Records with an inconclusive call do not appear. The source holds several records for some structures; these can differ, active in one and inactive in another. Activity calls are given as the source filed them. Unless noted, the call rests on the fitted dose curve; in most records, active means well fitted curve in the direction sought with a large enough effect in the repeat runs; inconclusive means weak or mixed curves; inactive means no such curve, though single readings can be large; an effect the other way counts as inactive or inconclusive.

Assay [1] can be described thus: qHTS assay to identify small molecule antagonists of the thyroid receptor (TR) signaling pathway - cell viability counter screen (AID 743064). Further: nearly all actives have a fitted effect of over 50% in size. Further: potency means the concentration at half of the fitted maximal effect. In a few lines: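 GH3.TRE-Luc rat pituitary cells dosed after 4 hr plating, co-stimulated with T3 at 1 nM final, incubated 23.5 h at 37 C. Viability measured in the same wells by CellTiter-Fluor fluorescence after 30 min further at 37 C.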

Assay [2] is described as follows: qHTS assay to identify small molecule antagonists of the thyroid receptor (TR) signaling pathway (AID 743065). Further: nearly all actives have a fitted effect of over 55% in size. Further: potency means the concentration at half of the fitted maximal effect. In a few lines: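 GH3.TRE-Luc rat pituitary cells (two TREs driving luciferase) were dosed with compound, then stimulated with 1 nM T3 (final) for 23.5 h at 37 C. ONE-Glo luminescence was the read-out, with CellTiter-Fluor fluorescence as the cytotoxicity counter-screen.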

Assay [3] deals with thyroid hormone receptor (rat, GH3 cells). The assay can be described thus: qHTS assay to identify small molecule agonists of the thyroid receptor (TR) signaling pathway (AID 743066; calls by dose curve).
The target in assay [4] is Estrogen receptor (Homo sapiens) (UniProt P03372). The assay can be described thus: qHTS assay to identify small molecule antagonists of the estrogen receptor alpha (ER-alpha) signaling pathway (AID 743069; active means well fitted curve in the direction sought with a large enough effect in the signal ratio in the repeat runs, not every such curve was filed as active; the % refers to the signal ratio). In a few lines: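 Beta-lactamase FRET fluorescence is read after 2 hr at room temperature with LiveBLAzer B/G substrate. Before that, ER-alpha-bla HEK293 cells sit 4 hr after plating, then receive compound plus 17beta-estradiol and incubate 18 hr at 37C.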
Estrogen receptor (Homo sapiens), sequence (P03372 whole entry, looked up): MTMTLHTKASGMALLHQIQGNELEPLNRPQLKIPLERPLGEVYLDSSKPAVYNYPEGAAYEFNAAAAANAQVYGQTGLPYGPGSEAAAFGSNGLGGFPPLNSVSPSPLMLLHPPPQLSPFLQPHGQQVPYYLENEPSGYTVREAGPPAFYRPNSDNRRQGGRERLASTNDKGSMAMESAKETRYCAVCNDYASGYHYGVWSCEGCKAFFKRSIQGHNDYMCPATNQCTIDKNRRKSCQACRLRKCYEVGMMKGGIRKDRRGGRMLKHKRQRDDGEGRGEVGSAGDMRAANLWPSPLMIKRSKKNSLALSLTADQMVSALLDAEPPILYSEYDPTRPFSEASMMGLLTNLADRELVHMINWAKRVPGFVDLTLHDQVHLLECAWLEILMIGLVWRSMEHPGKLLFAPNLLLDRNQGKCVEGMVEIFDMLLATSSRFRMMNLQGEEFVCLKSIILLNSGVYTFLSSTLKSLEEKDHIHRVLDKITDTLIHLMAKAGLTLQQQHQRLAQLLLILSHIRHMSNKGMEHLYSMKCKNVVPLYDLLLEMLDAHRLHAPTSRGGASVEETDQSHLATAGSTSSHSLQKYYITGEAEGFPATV

A short description of assay [5]: qHTS assay to identify small molecule antagonists of the estrogen receptor alpha (ER-alpha) signaling pathway - cell viability counter screen (AID 743074; calls by dose curve;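 further: HEK293 cells carrying ER-alpha-UAS-bla reporter stimulated with 17beta-estradiol; nearly all actives have a fitted effect of over 45% in size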).
The target of assay [6] is Estrogen receptor (Homo sapiens) (UniProt P03372). As to the kind of experiment: qHTS assay to identify small molecule agonists of the estrogen receptor alpha (ER-alpha) signaling pathway (AID 743075; calls by dose curve;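 further: HEK293 GripTite cells with ER-alpha and UAS-driven beta-lactamase reporter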).
For assay [7] the target is unchanged. As to the kind of experiment: qHTS assay to identify small molecule agonists of the estrogen receptor alpha (ER-alpha) signaling pathway using the BG1 cell line (AID 743079). Further: nearly all actives have a fitted effect of over 20% in size.
A short description of assay [8]: qHTS assay to identify small molecule antagonists of the estrogen receptor alpha (ER-alpha) signaling pathway using the BG1 cell line (AID 743080; calls by dose curve;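 further: BG1 cells stimulated with 17beta-estradiol alongside compound; series mostly up to about 70 µM; nearly all actives have a fitted effect of over 25% in size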). In short, it runs like this: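 Luminescence from a 4×ERE-luciferase reporter in BG1-Luc-4E2 cells served as read-out. Cells, pre-cultured 5 days in stripped-serum phenol-red-free medium, were exposed to compound with 17beta-estradiol co-stimulation for 21.5 h at 37 C.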

A short description of assay [9]: qHTS assay to identify small molecule antagonists of the estrogen receptor alpha (ER-alpha) signaling pathway using the BG1 cell line - cell viability counter screen (AID 743081).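 Further: compound given together with 17beta-estradiol as the ER stimulus; nearly all actives have a fitted effect of over 45% in size.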 Further: potency means the concentration at half of the fitted maximal effect.
Another assay deals with Aromatase (Homo sapiens) (UniProt P11511). The assay can be described thus: qHTS assay to identify aromatase inhibitors (AID 743083). Further: series mostly up to about 70 µM; nearly all actives have a fitted effect of over 55% in size.
Aromatase (Homo sapiens), sequence (P11511 whole entry, looked up): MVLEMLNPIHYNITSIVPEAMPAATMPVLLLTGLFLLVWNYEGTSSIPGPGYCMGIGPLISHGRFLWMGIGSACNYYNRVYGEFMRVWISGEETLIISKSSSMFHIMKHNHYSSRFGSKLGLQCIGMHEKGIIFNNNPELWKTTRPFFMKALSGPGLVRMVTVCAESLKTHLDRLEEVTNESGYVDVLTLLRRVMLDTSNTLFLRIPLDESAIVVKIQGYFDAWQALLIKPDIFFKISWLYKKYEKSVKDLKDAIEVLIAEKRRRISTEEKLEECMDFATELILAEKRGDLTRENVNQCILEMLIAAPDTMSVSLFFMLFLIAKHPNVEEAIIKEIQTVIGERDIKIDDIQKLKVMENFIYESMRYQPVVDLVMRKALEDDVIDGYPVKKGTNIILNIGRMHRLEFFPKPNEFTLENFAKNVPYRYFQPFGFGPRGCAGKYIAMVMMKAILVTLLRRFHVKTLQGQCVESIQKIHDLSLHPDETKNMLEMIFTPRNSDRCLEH
A short description of assay [10]: qHTS assay to identify aromatase inhibitors - cell viability counter screen (AID 743084).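 Further: cells stimulated with testosterone during compound exposure; nearly all actives have a fitted effect of over 55% in size.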 Further: potency means the concentration at half of the fitted maximal effect.
Assay [11] addresses Aryl hydrocarbon receptor (Homo sapiens) (UniProt P35869). The assay can be described thus: qHTS assay to identify small molecule that activate the aryl hydrocarbon receptor (AhR) signaling pathway (AID 743085).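 Further: HG2L7.5c1 human HepG2 liver cells with stably integrated DRE-driven firefly reporter; series mostly up to about 70 µM; nearly all actives have a fitted effect of over 15% in size.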 In short, it runs like this: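 HepG2 cells stably carrying a 20-DRE firefly luciferase reporter (HG2L7.5c1) treated with compound for 24 hr at 37C. Luciferase read by ONE-Glo luminescence, with CellTiter-Fluor viability read first.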

Assay [12] is described as follows: qHTS assay to identify small molecule that activate the aryl hydrocarbon receptor (AhR) signaling pathway - cell viability counter screen (AID 743086). Further: series mostly up to about 70 µM; nearly all actives have a fitted effect of over 45% in size. In a few lines: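 HepG2-AhR-luc (HG2L7.5c1) cells, 4000/well, treated 24 h at 37 C with compound; viability measured as CellTiter-Fluor fluorescence after 30 min in the same wells as the luciferase read.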
The nature of assay [13]: qHTS assay to identify small molecule antagonists of the peroxisome proliferator-activated receptor gamma (PPARg) signaling pathway - cell viability counter screen (AID 743194). Further: nearly all actives have a fitted effect of over 55% in size. In a few lines:
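Cytotoxicity counter screen in PPARg-bla HEK293H cells, same wells as reporter assay. Compounds plus 50 nM rosiglitazone (final) for 17 h at 37 C, then viability read by CellTiter-Glo luminescence.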

A short description of assay [14]: qHTS assay for small molecule agonists of the antioxidant response element (ARE) signaling pathway (AID 743202; active means well fitted activation curve with a large enough effect in the signal ratio in the repeat runs, not every such curve was filed as active; the % refers to the signal ratio). In short, it runs like this: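 HepG2 ARE-bla reporter line, 2,000 cells/well; 5 h preincubation 37 C/5% CO2; compound (DMSO) 16 h 37 C; B/G FRET substrate 2 h RT; fluorescence intensity.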
Assay [15] in a line: qHTS assay for small molecule agonists of the antioxidant response element (ARE) signaling pathway - cell viability counter screen (AID 743203; calls by dose curve; further: nearly all actives have a fitted effect of over 55% in size). In a few lines:
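Luminescence read-out (CellTiter-Glo, 30 min at room temperature) measured cell viability in the same wells as the ARE beta-lactamase reporter. HepG2 ARE-bla cells were treated with compounds for 16 hrs at 37C/5% CO2.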

The nature of assay [16]: qHTS assay for small molecule activators of the heat shock response signaling pathway - cell viability counter screen (AID 743209). Further: nearly all actives have a fitted effect of over 50% in size. In short, it runs like this:
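HSE-bla HeLa; 1500 cells/well; overnight 37 C, 5% CO2; compound 5 h 37 C; LiveBLAzer B/G substrate 2.5 h RT; CellTiter-Glo 30 min RT; luminescence.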

A short description of assay [17]: qHTS assay for small molecule activators of the heat shock response signaling pathway (AID 743210; active means well fitted activation curve with a large enough effect in the signal ratio in the repeat runs, with a control signal flat, not every such curve was filed as active; the % refers to the signal ratio; further: series mostly up to about 63 µM). In a few lines: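 Beta-lactamase reporter read-out: FRET substrate fluorescence after 2.5 h at RT, following 5 h compound treatment at 37 C of HeLa cells carrying HSE-driven bla reporter; quantitative HTS format.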
Assay [18] addresses Peroxisome proliferator-activated receptor gamma (Homo sapiens) (UniProt P37231). The assay can be described thus: qHTS assay to identify small molecule agonists of the peroxisome proliferator-activated receptor gamma (PPARg) signaling pathway (AID 743094; active means well fitted activation curve with a large enough effect in the signal ratio in the repeat runs, not every such curve was filed as active; the % refers to the signal ratio). In short, it runs like this:
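HEK293H PPARg-bla cells, 5 h settle at 37C/5% CO2; compound (DMSO) 17 h, 37C; B/G FRET substrate 1 h RT; fluorescence intensity read-out. qHTS format.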

The target is the same in assay [19]. As to the kind of experiment: qHTS assay to identify small molecule antagonists of the peroxisome proliferator-activated receptor gamma (PPARg) signaling pathway (AID 743191; calls by dose curve; further: series mostly up to about 63 µM; nearly all actives have a fitted effect of over 30% in size). In a few lines: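 GeneBLAzer PPARg UAS-bla HEK293H cells, 5 h post-plating, exposed to compounds 17 h at 37C. LiveBLAzer B/G FRET substrate added for 1 h at room temperature; beta-lactamase reporter read by fluorescence intensity.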

Aryl hydrocarbon receptor (Homo sapiens), sequence (P35869 whole entry, looked up): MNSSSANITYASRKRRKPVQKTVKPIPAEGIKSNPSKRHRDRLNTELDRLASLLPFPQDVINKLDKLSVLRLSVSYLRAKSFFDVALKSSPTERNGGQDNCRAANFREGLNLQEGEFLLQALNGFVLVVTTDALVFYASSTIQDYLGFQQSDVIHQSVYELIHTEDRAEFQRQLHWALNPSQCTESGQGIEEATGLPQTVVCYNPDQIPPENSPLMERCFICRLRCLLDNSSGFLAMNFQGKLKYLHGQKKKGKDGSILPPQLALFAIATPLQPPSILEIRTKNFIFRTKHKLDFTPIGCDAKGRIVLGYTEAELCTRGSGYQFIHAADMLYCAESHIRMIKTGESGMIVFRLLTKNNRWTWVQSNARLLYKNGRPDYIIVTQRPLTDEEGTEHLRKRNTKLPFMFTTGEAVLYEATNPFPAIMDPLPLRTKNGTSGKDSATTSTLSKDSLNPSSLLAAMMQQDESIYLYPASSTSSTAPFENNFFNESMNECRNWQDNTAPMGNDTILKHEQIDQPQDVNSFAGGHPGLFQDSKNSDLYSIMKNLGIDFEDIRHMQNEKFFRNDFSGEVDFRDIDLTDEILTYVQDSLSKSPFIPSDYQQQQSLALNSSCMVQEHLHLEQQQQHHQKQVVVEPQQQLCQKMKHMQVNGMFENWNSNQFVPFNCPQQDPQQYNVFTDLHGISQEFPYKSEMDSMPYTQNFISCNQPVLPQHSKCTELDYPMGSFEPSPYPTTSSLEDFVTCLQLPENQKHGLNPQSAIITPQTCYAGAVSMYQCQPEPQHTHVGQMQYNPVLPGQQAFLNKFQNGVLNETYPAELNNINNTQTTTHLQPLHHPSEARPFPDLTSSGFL
Peroxisome proliferator-activated receptor gamma (Homo sapiens), sequence (P37231 whole entry, looked up): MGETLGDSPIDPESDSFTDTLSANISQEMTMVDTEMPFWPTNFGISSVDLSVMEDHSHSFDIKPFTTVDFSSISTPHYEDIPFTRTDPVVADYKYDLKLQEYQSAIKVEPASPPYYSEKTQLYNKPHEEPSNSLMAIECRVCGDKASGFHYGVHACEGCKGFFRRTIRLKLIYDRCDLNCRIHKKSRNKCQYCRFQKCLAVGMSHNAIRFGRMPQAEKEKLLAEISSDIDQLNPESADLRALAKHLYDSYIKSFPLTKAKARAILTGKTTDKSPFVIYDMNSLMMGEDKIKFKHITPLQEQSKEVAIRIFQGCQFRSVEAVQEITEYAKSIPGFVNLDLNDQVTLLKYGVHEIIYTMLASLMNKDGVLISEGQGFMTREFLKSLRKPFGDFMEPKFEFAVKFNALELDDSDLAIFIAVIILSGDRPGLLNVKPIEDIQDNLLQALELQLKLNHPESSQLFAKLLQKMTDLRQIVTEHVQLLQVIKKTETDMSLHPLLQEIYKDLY

Consider `CCN(CC)CCNC(=O)c1cc(Cl)c(N)cc1OC`, for which the Potency entry in [1], in [2], in assay [3], in assay [4], in assay [5] and in assay [6] was “inactive” throughout. For the same molecule, the Potency result (in [7]; in [8]; in assay [9]; in the assay with Aromatase (Homo sapiens); in [10]; in assay [11]) was “inactive” throughout. Moreover, the Potency result in assay [12], in [13], in [14], in assay [15], in assay [16] and in [17] was “inactive” each time.

As to `CC[C@H]1OC(=O)[C@H](C)[C@@H](O[C@H]2C[C@@](C)(OC)[C@@H](O)[C@H](C)O2)[C@H](C)[C@@H](O[C@@H]2O[C@H](C)C[C@H](N(C)C)[C@H]2O)[C@](C)(O)C[C@@H](C)/C(=N\OCOCCOC)[C@H](C)[C@@H](O)[C@]1(C)O`, the Potency entry is “inactive and 32.1 µM (active)” in assay [1]; “inactive and 18.1 µM (active)” in assay [9]; “inactive and 10.2 µM (active)” in [10]. In addition, the Potency entry in assay [2], in [3], in [4], in assay [5], in [6] and in assay [7] was “inactive” each time. The Potency entry (in [8]; with Aromatase (Homo sapiens); in assay [11]; in assay [12]; in assay [13]; in assay [14]) was “inactive” each time. Also, the Potency result in assay [15] and in assay [16] was “inactive” in each case. Further, the call in assay [18] was inactive.

For the molecule `O=P(O)(O)Oc1ccccc1`, the Potency entry in assay [1], in assay [2], in assay [3], in [4], in assay [5] and in [6] was “inactive” throughout. For the same molecule, the Potency result (in assay [7]; in assay [8]; in assay [9]; with Aromatase (Homo sapiens); in [10]; in assay [11]) was “inactive” throughout. The Potency result in assay [12], in assay [13], in assay [15], in assay [16] and in assay [17] was “inactive” throughout.

In the case of `O=C(CCS)OCC(COC(=O)CCS)(COC(=O)CCS)COC(=O)CCS`, the Potency entry in assay [1], in assay [2], in assay [3], in assay [4], in assay [5] and in assay [6] was “inactive” each time. The Potency result (in assay [7]; in assay [8]; in [9]; in the assay with Aromatase (Homo sapiens); in assay [11]; in [12]) was “inactive” in each case. The molecule was classed as inactive in assay [18].

Regarding `O=NN(CCCl)C(=O)NCCCl`, the Potency entry in assay [1], in assay [2], in assay [3], in assay [4], in assay [5] and in assay [6] was “inactive” in each case. In addition, the Potency entry (in [7]; in [8]; in [9]; with Aromatase (Homo sapiens); in assay [10]; in assay [11]) was “inactive” throughout. Further, the Potency entry in [12], in assay [19], in [15], in assay [16] and in assay [17] was “inactive” throughout. In [18], the molecule was called inactive.

Take `CC(C)(C)S`: the Potency entry in assay [1], in assay [2], in [3], in assay [4], in assay [5] and in assay [6] was “inactive” in each case. Besides, the Potency result (in assay [7]; in [8]; in assay [9]; with Aromatase (Homo sapiens); in assay [10]; in assay [11]) was “inactive” throughout. Also, the Potency result in assay [12], in assay [13], in [14] and in assay [15] was “inactive” throughout. The molecule was classed as inactive in [18].

As for `CC(C)COC(=O)COc1cc(Cl)c(Cl)cc1Cl`, the Potency entry in assay [1], in assay [2], in [3], in [4], in assay [5] and in [6] was “inactive” in each case. The Potency result (in assay [7]; in assay [8]; in assay [9]; with Aromatase (Homo sapiens); in assay [10]; in [11]) was “inactive” in each case. The Potency result in [12], in [13], in assay [15], in assay [16] and in assay [17] was “inactive” in each case. The call in assay [18] was inactive.

`CC[C@H]1OC(=O)[C@H](C)[C@@H](O[C@H]2C[C@@](C)(OC)[C@@H](O)[C@H](C)O2)[C@H](C)[C@@H](O[C@@H]2O[C@H](C)C[C@H](N(C)C)[C@H]2O)[C@](C)(O)C[C@@H](C)CN(C)[C@H](C)[C@@H](O)[C@]1(C)O`: the Potency in assay [1] is 29.8 µM (active) and 40.5 µM (active); in assay [2], 29.8 µM (active) and 36.1 µM (active). The Potency entry in assay [3], in [4], in assay [5], in [6], in [7] and in assay [8] was “inactive” each time. Further, the Potency result (in assay [9]; with Aromatase (Homo sapiens); in assay [10]; in assay [11]; in assay [12]; in [13]) was “inactive” each time. Further, the Potency result in assay [15], in [16] and in assay [17] was “inactive” in each case.
